How the values were obtained:
Experiment in all cases: log2 ratio of Biotin-Ahx-Ub-VS probe labelling (compound/DMSO); higher = less target engagement, active = hit call of the paper (q ≤ 0.05, log2 ratio ≤ -1)
Conditions in all cases: treatment time: 3 h
[1] = compound: CCC1N(CCc2sccc12)C(=O)CCl
Method in brief: (§1)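 Compound at 50 or 200 µM, or DMSO, was applied for 3 h in triplicate to HEK293T lysate (495 µg per sample, Tris/CHAPS/IGEPAL buffer with protease inhibitors), after which Biotin-Ahx-Ub-VS was added at 0.5 µM final for 1 h. The labelled DUBs were pulled down with NeutrAvidin, digested with LysC and trypsin, and run by diaPASEF LC-MS/MS. Ratios are averaged base-two logs of compound over DMSO from median-normalised label-free quantities by unpaired t-test, counting only proteins with at least 2 unique peptides.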

[2] = compound: CN1c2ccccc2C(CS1(=O)=O)NC(=O)CCl
Method in brief: as §1

[3] = compound: Cl.ClCC(=O)N1CCc2ncncc2C1
Method in brief: as §1

[4] = compound: Cl.Cn1ncc2C(CCCc12)NC(=O)CCl
Method in brief: as §1

[5] = compound: ClCC(=O)NC1CCOc2ccccc12
Method in brief: as §1

[6] = compound: ClCC(=O)NC1CCCc2ccccc12
Method in brief: (§2)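 The values are mean compound-versus-vehicle ratios derived by unpaired t-test. For 3 h, triplicate HEK293T lysate samples (495 µg each) were treated with compound at a series of concentrations or with vehicle, after which Biotin-Ahx-Ub-VS was added to 0.5 µM final for 1 h. Labelled deubiquitinases were enriched with NeutrAvidin, digested with LysC and trypsin, and analysed by diaPASEF LC-MS/MS. Ratios are log2 values from global-median-normalised Spectronaut label-free quantities, using proteins with two or more unique peptides.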

[7] = compound: ClCC(=O)N[C@@H]1CCCc2ccccc12
Method in brief: as §2

[8] = compound: ClCC(=O)N[C@H]1CCCc2ccccc12
Method in brief: as §2

[9] = compound: CCC1N(CCc2cc(OC)c(Cl)cc12)C(=O)CCl
Method in brief: as §1

[10] = compound: CCCC1N(CCc2cc(OC)c(OC)cc12)C(=O)CCl
Method in brief: as §1

Measured: log2 ratio of Biotin-Ahx-Ub-VS probe labelling

USP9X (UniProt Q93008)
Chain of UniProt Q93008 (Q93008 whole entry): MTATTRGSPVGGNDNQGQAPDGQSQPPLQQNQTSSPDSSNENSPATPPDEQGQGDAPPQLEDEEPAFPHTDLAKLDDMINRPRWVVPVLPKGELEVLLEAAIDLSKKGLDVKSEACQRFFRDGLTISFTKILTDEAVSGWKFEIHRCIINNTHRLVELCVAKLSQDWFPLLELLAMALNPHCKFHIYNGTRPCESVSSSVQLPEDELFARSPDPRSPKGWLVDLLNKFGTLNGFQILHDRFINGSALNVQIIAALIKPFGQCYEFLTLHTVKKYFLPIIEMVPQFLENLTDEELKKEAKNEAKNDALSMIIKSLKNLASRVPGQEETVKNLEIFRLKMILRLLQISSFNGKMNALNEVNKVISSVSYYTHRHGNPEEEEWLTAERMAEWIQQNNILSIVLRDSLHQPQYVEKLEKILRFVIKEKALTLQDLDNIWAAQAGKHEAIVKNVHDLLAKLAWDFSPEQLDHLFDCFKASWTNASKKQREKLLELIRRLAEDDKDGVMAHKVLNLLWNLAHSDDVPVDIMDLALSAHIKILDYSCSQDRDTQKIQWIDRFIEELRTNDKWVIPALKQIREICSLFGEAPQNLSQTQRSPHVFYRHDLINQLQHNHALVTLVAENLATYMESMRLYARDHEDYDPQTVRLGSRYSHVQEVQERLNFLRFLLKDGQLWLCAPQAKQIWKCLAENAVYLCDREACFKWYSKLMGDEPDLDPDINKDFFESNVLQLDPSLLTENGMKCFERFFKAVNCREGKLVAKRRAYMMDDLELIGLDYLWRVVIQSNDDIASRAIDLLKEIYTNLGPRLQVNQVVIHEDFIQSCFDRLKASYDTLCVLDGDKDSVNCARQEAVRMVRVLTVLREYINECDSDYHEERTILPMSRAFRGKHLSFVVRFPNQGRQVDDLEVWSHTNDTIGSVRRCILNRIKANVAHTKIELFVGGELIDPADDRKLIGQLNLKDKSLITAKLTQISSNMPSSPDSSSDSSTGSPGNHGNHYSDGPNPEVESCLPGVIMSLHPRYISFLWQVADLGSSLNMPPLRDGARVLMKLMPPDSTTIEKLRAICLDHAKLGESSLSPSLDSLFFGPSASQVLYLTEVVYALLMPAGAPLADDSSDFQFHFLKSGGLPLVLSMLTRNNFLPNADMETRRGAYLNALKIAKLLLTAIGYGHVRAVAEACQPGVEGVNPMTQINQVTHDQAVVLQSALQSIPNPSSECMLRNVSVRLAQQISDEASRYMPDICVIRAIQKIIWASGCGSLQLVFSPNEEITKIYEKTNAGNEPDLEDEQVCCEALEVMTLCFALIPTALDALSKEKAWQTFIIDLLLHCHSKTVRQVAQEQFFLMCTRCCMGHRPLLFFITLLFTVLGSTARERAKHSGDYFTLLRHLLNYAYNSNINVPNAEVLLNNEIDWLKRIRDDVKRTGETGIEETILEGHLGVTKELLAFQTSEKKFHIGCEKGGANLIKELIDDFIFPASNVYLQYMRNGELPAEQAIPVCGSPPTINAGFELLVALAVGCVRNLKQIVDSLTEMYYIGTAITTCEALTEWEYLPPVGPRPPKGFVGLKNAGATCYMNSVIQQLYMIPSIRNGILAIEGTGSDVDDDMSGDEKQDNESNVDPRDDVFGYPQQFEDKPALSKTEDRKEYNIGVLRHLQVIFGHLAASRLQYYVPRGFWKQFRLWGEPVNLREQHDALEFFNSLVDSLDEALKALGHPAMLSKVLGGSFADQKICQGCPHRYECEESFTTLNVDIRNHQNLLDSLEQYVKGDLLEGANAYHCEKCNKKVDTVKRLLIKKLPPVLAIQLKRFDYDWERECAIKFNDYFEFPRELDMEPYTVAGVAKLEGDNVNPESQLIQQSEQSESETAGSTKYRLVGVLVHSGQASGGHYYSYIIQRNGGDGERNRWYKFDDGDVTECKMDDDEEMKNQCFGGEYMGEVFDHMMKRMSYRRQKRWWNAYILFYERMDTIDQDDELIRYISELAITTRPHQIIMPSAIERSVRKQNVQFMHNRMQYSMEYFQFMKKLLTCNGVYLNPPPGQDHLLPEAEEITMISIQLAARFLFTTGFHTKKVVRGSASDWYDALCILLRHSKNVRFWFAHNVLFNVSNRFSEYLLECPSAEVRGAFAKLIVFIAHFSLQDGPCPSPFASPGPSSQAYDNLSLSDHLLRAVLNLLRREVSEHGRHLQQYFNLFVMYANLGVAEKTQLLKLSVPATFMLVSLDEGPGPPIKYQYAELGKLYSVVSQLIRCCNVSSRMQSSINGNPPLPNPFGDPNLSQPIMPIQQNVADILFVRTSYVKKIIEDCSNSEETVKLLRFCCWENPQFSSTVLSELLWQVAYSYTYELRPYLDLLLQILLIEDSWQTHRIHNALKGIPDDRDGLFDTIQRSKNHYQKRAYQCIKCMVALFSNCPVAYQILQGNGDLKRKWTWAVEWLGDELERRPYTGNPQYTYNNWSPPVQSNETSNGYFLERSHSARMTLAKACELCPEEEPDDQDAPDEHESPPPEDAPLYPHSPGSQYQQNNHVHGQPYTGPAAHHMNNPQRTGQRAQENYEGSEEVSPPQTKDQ
inactive: [1]; compound concentration: 50uM -0.0428 | [1]; compound concentration: 200uM -0.401 | [2]; compound concentration: 50uM -0.081 | [2]; compound concentration: 200uM -0.107 | [3]; compound concentration: 50uM -0.026 | [3]; compound concentration: 200uM -0.376 | [4]; compound concentration: 50uM 0.251 | [4]; compound concentration: 200uM 0.139 | [5]; compound concentration: 50uM 0.133 | [5]; compound concentration: 200uM -0.133 | [6]; compound concentration: 0.78uM -0.00765 | [6]; compound concentration: 1.56uM 0.093 | [6]; compound concentration: 3.13uM -0.0291 | [6]; compound concentration: 6.25uM 0.0092 | [6]; compound concentration: 12.5uM -0.0222 | [6]; compound concentration: 25uM -0.0898 | [6]; compound concentration: 50uM -0.0629 | [6]; compound concentration: 100uM -0.0253 | [6]; compound concentration: 200uM -0.0679 | [7]; compound concentration: 0.78uM -0.0702 | [7]; compound concentration: 1.56uM 0.0356 | [7]; compound concentration: 3.13uM 0.00372 | [7]; compound concentration: 6.25uM -0.00489 | [7]; compound concentration: 12.5uM -0.0481 | [7]; compound concentration: 25uM -0.0408 | [7]; compound concentration: 50uM -0.128 | [7]; compound concentration: 100uM -0.121 | [7]; compound concentration: 200uM -0.242 | [8]; compound concentration: 0.78uM -0.0701 | [8]; compound concentration: 1.56uM 0.0195 | [8]; compound concentration: 3.13uM 0.0203 | [8]; compound concentration: 6.25uM 0.0759 | [8]; compound concentration: 12.5uM -0.0293 | [8]; compound concentration: 25uM -0.0731 | [8]; compound concentration: 50uM -0.0138 | [8]; compound concentration: 100uM -0.119 | [8]; compound concentration: 200uM -0.256 | [9]; compound concentration: 50uM -0.0734 | [9]; compound concentration: 200uM -0.969 | [10]; compound concentration: 50uM -0.249 | [10]; compound concentration: 200uM -0.82

OTUD7B (UniProt Q6GQQ9)
Chain of UniProt Q6GQQ9 (Q6GQQ9 whole entry): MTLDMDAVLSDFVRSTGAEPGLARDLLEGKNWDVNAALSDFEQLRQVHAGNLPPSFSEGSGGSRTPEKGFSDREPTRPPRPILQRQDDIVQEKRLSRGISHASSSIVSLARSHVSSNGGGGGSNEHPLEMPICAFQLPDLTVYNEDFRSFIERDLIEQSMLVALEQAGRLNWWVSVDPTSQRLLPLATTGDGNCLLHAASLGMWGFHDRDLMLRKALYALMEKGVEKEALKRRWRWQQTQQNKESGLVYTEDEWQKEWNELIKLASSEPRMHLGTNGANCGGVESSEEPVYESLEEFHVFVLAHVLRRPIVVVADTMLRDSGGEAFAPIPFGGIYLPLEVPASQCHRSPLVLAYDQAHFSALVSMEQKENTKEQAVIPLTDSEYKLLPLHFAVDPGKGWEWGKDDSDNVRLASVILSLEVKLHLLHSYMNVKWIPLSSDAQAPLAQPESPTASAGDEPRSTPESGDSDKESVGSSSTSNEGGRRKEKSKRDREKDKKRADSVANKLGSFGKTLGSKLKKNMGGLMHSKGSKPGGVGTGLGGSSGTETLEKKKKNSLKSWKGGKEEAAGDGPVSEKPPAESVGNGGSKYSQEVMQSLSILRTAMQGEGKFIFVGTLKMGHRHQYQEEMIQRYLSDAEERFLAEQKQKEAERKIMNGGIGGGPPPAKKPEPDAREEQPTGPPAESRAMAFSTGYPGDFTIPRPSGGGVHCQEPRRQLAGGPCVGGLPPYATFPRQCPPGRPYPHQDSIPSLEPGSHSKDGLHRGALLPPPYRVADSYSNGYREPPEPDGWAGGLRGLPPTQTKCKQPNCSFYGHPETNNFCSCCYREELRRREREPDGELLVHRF
active: [2]; compound concentration: 50uM -1.97 | [2]; compound concentration: 200uM -4.51 | [3]; compound concentration: 200uM -1.65 | [4]; compound concentration: 50uM -4.9 | [4]; compound concentration: 200uM -5.48 | [5]; compound concentration: 50uM -2.66 | [5]; compound concentration: 200uM -4.52 | [6]; compound concentration: 12.5uM -1.66 | [6]; compound concentration: 25uM -2.4 | [6]; compound concentration: 50uM -3.12 | [6]; compound concentration: 100uM -3.17 | [6]; compound concentration: 200uM -3.5 | [7]; compound concentration: 50uM -1.03 | [7]; compound concentration: 100uM -1.55 | [7]; compound concentration: 200uM -2.65 | [8]; compound concentration: 6.25uM -1.39 | [8]; compound concentration: 12.5uM -2.2 | [8]; compound concentration: 25uM -3.03 | [8]; compound concentration: 50uM -3.18 | [8]; compound concentration: 100uM -3.43 | [8]; compound concentration: 200uM -3.45
inactive: [1]; compound concentration: 50uM -0.4 | [1]; compound concentration: 200uM -0.926 | [3]; compound concentration: 50uM -0.537 | [6]; compound concentration: 0.78uM -0.175 | [6]; compound concentration: 1.56uM -0.207 | [6]; compound concentration: 3.13uM -0.537 | [6]; compound concentration: 6.25uM -0.893 | [7]; compound concentration: 0.78uM -0.133 | [7]; compound concentration: 1.56uM -0.0966 | [7]; compound concentration: 3.13uM -0.116 | [7]; compound concentration: 6.25uM -0.27 | [7]; compound concentration: 12.5uM -0.226 | [7]; compound concentration: 25uM -0.495 | [8]; compound concentration: 0.78uM -0.224 | [8]; compound concentration: 1.56uM -0.562 | [8]; compound concentration: 3.13uM -0.851 | [9]; compound concentration: 50uM -0.0276 | [9]; compound concentration: 200uM -0.501 | [10]; compound concentration: 50uM -0.433 | [10]; compound concentration: 200uM -0.824

From the supplement of paper PMC11732987, “Enantioselective OTUD7B fragment discovery through chemoproteomics screening and high-throughput optimisation” (Communications Chemistry, 2025)
